Experimental data reported in publication PMC7819943, “Rice protein-binding microarrays: a tool to detect cis-acting elements near promoter regions in rice”.
Over roughly 35,000 sequences, “fluorescence intensity (a.u.)” has its median near 10,000; the highest 2% begin near 52,000. The entries come from a sample that favours the highest values as a whole.

Each sequence was assayed against T1, OsWOX13 (Oryza sativa, UniProt Q5QMM3 1-267) (assay: protein-binding microarray (RPBM); PBS, 2% BSA, 51.3 ng/ul salmon testes DNA, 50 uM zinc acetate, 200 nM TF, 25 C, 1 h; high values mean tight binding). Conditions: protein: recombinant; tags: N-terminal polyhistidine and DsRed monomer fusion (pET32a); label: CyDye5-dUTP incorporated in the synthesized complementary strand; 3' TTTTT single-stranded linker to array surface; dsDNA, one strand shown.
T1 sequence: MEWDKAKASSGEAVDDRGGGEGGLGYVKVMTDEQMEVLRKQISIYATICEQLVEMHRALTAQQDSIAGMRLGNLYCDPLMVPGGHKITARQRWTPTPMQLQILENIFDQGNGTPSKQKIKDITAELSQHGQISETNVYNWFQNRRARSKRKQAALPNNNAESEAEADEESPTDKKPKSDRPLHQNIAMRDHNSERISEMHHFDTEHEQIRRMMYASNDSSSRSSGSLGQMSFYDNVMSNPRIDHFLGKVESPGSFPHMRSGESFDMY
Procedure, shortened: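 The binding signal is fluorescence intensity per array feature (arbitrary units). Readings came from an Axon 4000B scanner after a washed, 2% BSA-blocked, double-stranded custom Agilent array had been incubated for 1 h at 25 °C with 200 nM protein and 50 µM zinc acetate. The protein was a Ni–NTA-purified transcription factor fused N-terminally to polyhistidine and DsRed, expressed in E. coli BL21-CodonPlus.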

Sequence | binding signal
CTACCTTTAATTAGCTTTGCCATAAACGACGTGGGAGTATCGGAGTCACCTAGTGCAG | 10300 fluorescence intensity (a.u.)
GACAGATTAATTAAAGAATCATCATTACTGCGATGCGACCCGGAGTCACCTAGTGCAG | 16600 fluorescence intensity (a.u.)
GAGATAGAGATAATAGAAAGATTAAACAAGATTCGATAGACGGAGTCACCTAGTGCAG | 3590 fluorescence intensity (a.u.)
TAAATAAATGATTGGGCTTGTTAATGGGCTTCCTCTTCCTCGGAGTCACCTAGTGCAG | 41900 fluorescence intensity (a.u.)
ATTTAATTAATATGTTAATGAGCTAATCCGTTTTCGGGACCGGAGTCACCTAGTGCAG | 52300 fluorescence intensity (a.u.)
TTGATTGGATAATTTTGTGGTTTGGGAAGAAATGGTGATGCGGAGTCACCTAGTGCAG | 64000 fluorescence intensity (a.u.)
GAGATAAATGATCAACTAGTCCGTGAATTTGACACCGATGCGGAGTCACCTAGTGCAG | 7110 fluorescence intensity (a.u.)
CTCTACAGTAAATCAAACAGTAATCACACTCCAAACAAAACGGAGTCACCTAGTGCAG | 5420 fluorescence intensity (a.u.)
ACATGGGAATTTTGGTGGGATGGGGATGGGGATGGGGAATCGGAGTCACCTAGTGCAG | 7450 fluorescence intensity (a.u.)
TGGTAATTTTATGATTAAATTGACACTAACAAACTTATAGCGGAGTCACCTAGTGCAG | 57200 fluorescence intensity (a.u.)
ACCTTCACTTGATTGCTGGTGGTAGTAGTAGTAGTAGTACCGGAGTCACCTAGTGCAG | 21700 fluorescence intensity (a.u.)
GATGATTGATTGGGTTGGTTGGAACGTGCGATGGAATGATCGGAGTCACCTAGTGCAG | 65400 fluorescence intensity (a.u.)
TTTTCTTTCTTGATTGGGAAGGAAATTGGTGGTTAATCTCCGGAGTCACCTAGTGCAG | 23700 fluorescence intensity (a.u.)
TCTGGTCGTAAATTGACAACCAACCTTAAGAAAATCCAGGCGGAGTCACCTAGTGCAG | 21300 fluorescence intensity (a.u.)
CGTGATTAGAATCCATCTCCGACCGACCGCACATACAAAGCGGAGTCACCTAGTGCAG | 43300 fluorescence intensity (a.u.)
ATAATTATTTAAATTATATGCATACACCTAGGTGCCATGGCGGAGTCACCTAGTGCAG | 38800 fluorescence intensity (a.u.)
AATTTGAAATTTCAAACTTAATTTTAACATTGATTTTGAGCGGAGTCACCTAGTGCAG | 6660 fluorescence intensity (a.u.)
ACGATCAAATTTAGACATGGAAACTCGTGACTGTGCTTATCGGAGTCACCTAGTGCAG | 6550 fluorescence intensity (a.u.)
GGAAAATGCTCTAATGATTGTTATGGAGTTTATCTGTAATCGGAGTCACCTAGTGCAG | 5570 fluorescence intensity (a.u.)
TATTAATTACAGATTGACAAAACACAAGATTTGCCTGTATCGGAGTCACCTAGTGCAG | 61800 fluorescence intensity (a.u.)
ACAGATTGAGAGGGAGCTCAGGGAACCAGTCTCACAAAATCGGAGTCACCTAGTGCAG | 8100 fluorescence intensity (a.u.)
AATAAAACTTACATGAGTTAATTGAGTGAGAAATTAATTCCGGAGTCACCTAGTGCAG | 4550 fluorescence intensity (a.u.)
TTCGGATTGATTGTTGAGACAAATCTCGTAGAACACGGAACGGAGTCACCTAGTGCAG | 62900 fluorescence intensity (a.u.)
GACCAACGGTGATTATTAACATGATCTATATCTATCTATCCGGAGTCACCTAGTGCAG | 5820 fluorescence intensity (a.u.)

Sequence | binding signal
AGACAATGATAGTGATAATTAACAAATTCAGTTTAAGATCCGGAGTCACCTAGTGCAG | 19700 fluorescence intensity (a.u.)
TGTGTCATGTTCTGATTGGCTGTGGTTGGTTTGATTTTCTCGGAGTCACCTAGTGCAG | 21100 fluorescence intensity (a.u.)
TGTTACTAATTTATTTGGAGGCTTCATGGTTGACCTATTGCGGAGTCACCTAGTGCAG | 3440 fluorescence intensity (a.u.)
ACGGAATGAACACTAATTTACTTAATACATAGAACCACGGCGGAGTCACCTAGTGCAG | 19400 fluorescence intensity (a.u.)
TTAATTAGGAGATATTGATTGATAAACGTACCTCTTGGTGCGGAGTCACCTAGTGCAG | 65300 fluorescence intensity (a.u.)
CTCAATAATTAAGTTCTTGATTAACATTGATATTACTTTCCGGAGTCACCTAGTGCAG | 24600 fluorescence intensity (a.u.)
CTCTCTCTCTGATTAGTTAATTGAATACATTGTAAGGGCCCGGAGTCACCTAGTGCAG | 41200 fluorescence intensity (a.u.)
TAGAGAGATTGATATTTCATGTGCTCTAGAGATGGTTGAGCGGAGTCACCTAGTGCAG | 28900 fluorescence intensity (a.u.)
TTACAGATTGGCCCCTGTATTTCTCTCTCTCGTCTCTCCTCGGAGTCACCTAGTGCAG | 24800 fluorescence intensity (a.u.)
ATAAAATAAATGATAATTACATAAATTTCTTTAAATAAGACGGAGTCACCTAGTGCAG | 10900 fluorescence intensity (a.u.)
CAGAATTTACAAAATGGATTGACCAAAAGCCTAATTAATTCGGAGTCACCTAGTGCAG | 7770 fluorescence intensity (a.u.)
TCACCTTGATTTCAATCATTGGACAAGTGTCCTAGAAAGTCGGAGTCACCTAGTGCAG | 55300 fluorescence intensity (a.u.)
ATAAATAAATACTCTAATTGCAAGCAACCAACGTCCCAACCGGAGTCACCTAGTGCAG | 5780 fluorescence intensity (a.u.)
AAGCAAATCTCTAGATAGATAGATAGATGGATGGATGGATCGGAGTCACCTAGTGCAG | 10800 fluorescence intensity (a.u.)
TTAATTGATTCCATGAAGGTATAATGATACTTTTATGGTACGGAGTCACCTAGTGCAG | 65000 fluorescence intensity (a.u.)
AATGTAATGTAACAAATTTGTCTAAAAGGATTGAACTTGGCGGAGTCACCTAGTGCAG | 12400 fluorescence intensity (a.u.)
CCAAATTTAATTTTACCTATTTTAAATGTGGCGATATATCCGGAGTCACCTAGTGCAG | 17900 fluorescence intensity (a.u.)
ATAGATGAAGAATAAATATGATTGGTAGAGAAGAGAGATGCGGAGTCACCTAGTGCAG | 25600 fluorescence intensity (a.u.)
CACTATTAATTGTGCTTAGAGCAAGTTTAATAGTGTAGCCCGGAGTCACCTAGTGCAG | 9860 fluorescence intensity (a.u.)
TGTATTGCCTAATTAATTTTATGCGCCTTTAATTTACTGCCGGAGTCACCTAGTGCAG | 16800 fluorescence intensity (a.u.)
ACTGATAACAAAATAATTTATAGGTAAAACTTTTAATATGCGGAGTCACCTAGTGCAG | 7340 fluorescence intensity (a.u.)
AAGAAAATTTAAAACAATTGATTACATACTAAATTAATATCGGAGTCACCTAGTGCAG | 9840 fluorescence intensity (a.u.)
ATGATGATGATATACACGCCAAATTGAATTAGAAACTGATCGGAGTCACCTAGTGCAG | 6800 fluorescence intensity (a.u.)
